Here are results for 12 compounds from the supplement of paper PMC6992640.

For the experiment, the system named is WHIM30 (cells of a triple-negative basal-like breast cancer xenograft). The experiment in a line: cell viability of combination (% of vehicle); higher = less cytotoxic. The conditions noted are these: 1 µM; 72 h; partner dose: 10 nM. Here is the method:
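PDX cells were treated for 72 h with each drug at 1 µM plus carfilzomib (10 nM; 100 nM for WHIM2). Luciferase viability is expressed as percent of vehicle.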
Consider `COc1ccc(C[C@H](N)C(=O)N[C@@H]2[C@H](O)[C@H](n3cnc4c(N(C)C)ncnc43)O[C@@H]2CO)cc1.Cl.Cl` [Puromycin dihydrochloride] + CC(C)C[C@H](NC(=O)[C@H](CCc1ccccc1)NC(=O)CN1CCOCC1)C(=O)N[C@@H](Cc1ccccc1)C(=O)N[C@@H](CC(C)C)C(=O)[C@@]1(C)CO1 [Carfilzomib], for which the “cell viability of combination” value was found to be 5.17. Consider `CCCCCCCCc1ccc(CCC(N)(CO)CO)cc1.Cl` [Fingolimod (FTY720)] + CC(C)C[C@H](NC(=O)[C@H](CCc1ccccc1)NC(=O)CN1CCOCC1)C(=O)N[C@@H](Cc1ccccc1)C(=O)N[C@@H](CC(C)C)C(=O)[C@@]1(C)CO1 [Carfilzomib], for which the “cell viability of combination” value worked out at 16.7. To `Oc1c(Cl)cc(Cl)c2cccnc12` [Chloroxine] + CC(C)C[C@H](NC(=O)[C@H](CCc1ccccc1)NC(=O)CN1CCOCC1)C(=O)N[C@@H](Cc1ccccc1)C(=O)N[C@@H](CC(C)C)C(=O)[C@@]1(C)CO1 [Carfilzomib] belongs 19. To `CC(NCCCc1cccc(C(F)(F)F)c1)c1cccc2ccccc12.Cl` (configuration not stated) [Cinacalcet HCl] + CC(C)C[C@H](NC(=O)[C@H](CCc1ccccc1)NC(=O)CN1CCOCC1)C(=O)N[C@@H](Cc1ccccc1)C(=O)N[C@@H](CC(C)C)C(=O)[C@@]1(C)CO1 [Carfilzomib] belongs 18.6; to `Clc1ccc(C(Cn2ccnc2)OCc2ccsc2Cl)c(Cl)c1` (configuration not stated) [Tioconazole] + CC(C)C[C@H](NC(=O)[C@H](CCc1ccccc1)NC(=O)CN1CCOCC1)C(=O)N[C@@H](Cc1ccccc1)C(=O)N[C@@H](CC(C)C)C(=O)[C@@]1(C)CO1 [Carfilzomib], 16.9; to `CC(Oc1cc(-c2cnn(C3CCNCC3)c2)cnc1N)c1c(Cl)ccc(F)c1Cl` [(R)-Crizotinib] + CC(C)C[C@H](NC(=O)[C@H](CCc1ccccc1)NC(=O)CN1CCOCC1)C(=O)N[C@@H](Cc1ccccc1)C(=O)N[C@@H](CC(C)C)C(=O)[C@@]1(C)CO1 [Carfilzomib], 27.4. On to `Cc1c(-c2ccc(O)cc2)n(Cc2ccc(OCCN3CCCCCC3)cc2)c2ccc(O)cc12.Cl` [Bazedoxifene HCl] + CC(C)C[C@H](NC(=O)[C@H](CCc1ccccc1)NC(=O)CN1CCOCC1)C(=O)N[C@@H](Cc1ccccc1)C(=O)N[C@@H](CC(C)C)C(=O)[C@@]1(C)CO1 [Carfilzomib], for which the “cell viability of combination” value stood at 11.3.

Turning to `COc1ccccc1OCCNCC(O)COc1cccc2[nH]c3ccccc3c12` (configuration not stated) [Carvedilol] + CC(C)C[C@H](NC(=O)[C@H](CCc1ccccc1)NC(=O)CN1CCOCC1)C(=O)N[C@@H](Cc1ccccc1)C(=O)N[C@@H](CC(C)C)C(=O)[C@@]1(C)CO1 [Carfilzomib], the “cell viability of combination” value was found to be 20.7. To `CC(C)(C)Cn1c(N)nc2ccc(-c3[nH]c(C(C)(C)C)nc3-c3ccc(F)cc3)nc21.CS(=O)(=O)O.CS(=O)(=O)O` + CC(C)C[C@H](NC(=O)[C@H](CCc1ccccc1)NC(=O)CN1CCOCC1)C(=O)N[C@@H](Cc1ccccc1)C(=O)N[C@@H](CC(C)C)C(=O)[C@@]1(C)CO1 [Carfilzomib] belongs 14.4. Turning to `CCc1c(Cl)c(O)c(Cl)c(O)c1C(=O)OC1C(C)OC(OCC2=CC=CCC(O)C(C)=CC(CC)C(OC3OC(C)(C)C(OC(=O)C(C)C)C(O)C3O)C(C)=CC(C)=CCC(C(C)O)OC2=O)C(OC)C1O` (configuration not stated) [Fidaxomicin] + CC(C)C[C@H](NC(=O)[C@H](CCc1ccccc1)NC(=O)CN1CCOCC1)C(=O)N[C@@H](Cc1ccccc1)C(=O)N[C@@H](CC(C)C)C(=O)[C@@]1(C)CO1 [Carfilzomib], the “cell viability of combination” value amounted to 21.2. As for `Cl.O.O=C1Cc2cc(CCN3CCN(c4nsc5ccccc45)CC3)c(Cl)cc2N1` [Ziprasidone hydrochloride monohydrate] + CC(C)C[C@H](NC(=O)[C@H](CCc1ccccc1)NC(=O)CN1CCOCC1)C(=O)N[C@@H](Cc1ccccc1)C(=O)N[C@@H](CC(C)C)C(=O)[C@@]1(C)CO1 [Carfilzomib], the figure is 22.5; as for `Cc1cccc(CN2CCN(C(c3ccccc3)c3ccc(Cl)cc3)CC2)c1.Cl.Cl` (configuration not stated) [Meclizine 2HCl] + CC(C)C[C@H](NC(=O)[C@H](CCc1ccccc1)NC(=O)CN1CCOCC1)C(=O)N[C@@H](Cc1ccccc1)C(=O)N[C@@H](CC(C)C)C(=O)[C@@]1(C)CO1 [Carfilzomib], 11.7.
